The structures appear in SMILES notation. Records with an inconclusive call do not appear. Values without a mark were called inactive. The call rests on the fitted dose curve; in most records, active means well fitted cell-killing curve with a large enough effect; inconclusive means small, poorly fitted or top-dose-only effect; inactive means flat fitted curve, though single readings scatter.

A short description of this test: qHTS of pediatric cancer cell lines to identify multiple opportunities for drug repurposing: Primary screen for BT-37 cells (AID 1347094). The conditions noted are these: BT-37 viability, CellTiter-Glo luminescence, 48 h; series mostly up to 57.3 µM; activity change, negative = cytotoxic: at the top concentration. An excerpt:
Drug repurposing or repositioning has been offered as a strategy for drug development in oncology programs. This approach has special potential for childhood cancers and other rare or orphan diseases, where the expected return on new drug development has been a disincentive to pharmaceuticals. […] In this project we exploit the poly-pharmacology of drugs to discover new indications via phenotypic screening of a panel of 19 well-characterized cell lines derived from solid tumors seen in children and adolescents. The goal is to identify approved drugs with previously unrecognized anticancer properties that has the potential to reveal new mechanisms and biological processes involved in carcinogenesis or drug resistance. We employed a titration-based paradigm (quantitative high-throughput screening or qHTS), where all compounds were tested at multiple concentrations for their effect on cell viability. Concentration-response curves (CRCs) were derived directly from the primary screen, and both potency and efficacy values were used to identify compounds with robust bioactivity profiles. We screened the NIH Chemical Genomics Center (NCGC) Pharmaceutical Collection (NPC) and Mechanism Interrogation Plate (MIPE) small molecule collections of approved and investigational compounds against these cell lines; and measured metabolically active cells after 48 hours of compound treatment as a proxy for cell viability. […] Assay Submitter: Nathalia J. Martinez, National Center for Advancing Translational Sciences, National Institutes of Health, Rockville, MD, USA; email: natalia.martinez@nih.gov Shen, M et al. Quantitative high-throughput phenotypic screening of pediatric cancer cell lines identifies multiple opportunities for drug repurposing. Oncotarget 2017 Dec 19;9(4):4758-4772. PMID 29435139.
The cells were obtained from University of North Carolina (UNC), Pediatric Preclinical Testing Program (PPT), and Coriell Institute (CI). qHTS cell viability assay: Cells were assayed in growth media at a density of 500-1,000 cells/well. Five microliters of cells were dispensed into 1,536-well, white, solid-bottom, TC-treated plates (Greiner Bio One) using a multidrop dispenser and incubated at 37 degrees C, 5% CO2, under a humidified atmosphere for 5 hours. Twenty-three nanoliters of compounds and controls (neutral control DMSO or positive control bortezomib at final concentration of 2.3 µM) were subsequently transferred by Kalypsys pintool. For primary screens, the MIPE collection was tested at 11-point dilutions (final concentrations range from 0.78 nM to 46 µM) and the NPC collection at 8-point dilutions (final concentrations range from 0.59 nM to 46 µM). Compounds tested in follow-up screens were assayed at 11-point dilutions. Cells were incubated for 48 hours, followed by addition of 3 µL of CellTiter-Glo (Promega). After a 15 min incubation at room temperature, samples were analyzed for luminescence intensity using a ViewLux High-throughput CCD imager equipped with clear filters.
A general note: Quantitative high-throughput screening tests each substance at several concentrations.
As to `CCCCCCCCCCCCCCCCCCO`, the “activity change, negative = cytotoxic” value was 9.58%.

For the molecule `C/C=C/C(=O)N(CC)c1ccccc1C`, the “activity change, negative = cytotoxic” value is 15.1%.

As for `FC(F)(F)C(Cl)Br` (stereo not given), the “activity change, negative = cytotoxic” value was -4.54%.

Take `O=C(Cn1ccnc1[N+](=O)[O-])NCCO`: the “activity change, negative = cytotoxic” value was 4.11%.

With `COc1ccc(O)cc1`, the “activity change, negative = cytotoxic” value was -16.2%.

Consider `NNC(=O)CP(=O)(c1ccccc1)c1ccccc1`, for which the “activity change, negative = cytotoxic” value was 38.1%.

Consider `O=C1c2ccccc2S(=O)(=O)N1CCCCN1CCN(c2ncccn2)CC1`, for which the “activity change, negative = cytotoxic” value is -6.51%.

In the case of `C[C@@H]1O[C@@H](OC[C@H]2O[C@@H](Oc3c(-c4ccc(O)c(O)c4)oc4cc(O)cc(O)c4c3=O)[C@H](O)[C@@H](O)[C@@H]2O)[C@H](O)[C@H](O)[C@H]1O`, the “activity change, negative = cytotoxic” value is 14%.

For `C[C@@H](c1ncncc1F)C(O)(Cn1cncn1)c1ccc(F)cc1F` (stereo not given in full), the “activity change, negative = cytotoxic” value was 9.88%.

As to `CCN1CC(CCN2CCOCC2)C(c2ccccc2)(c2ccccc2)C1=O` (stereo not given), the “activity change, negative = cytotoxic” value was 0.223%.

Consider `COc1ccc(-c2cc(=O)c3c(O)cc(O[C@@H]4O[C@H](CO[C@@H]5O[C@@H](C)[C@H](O)[C@@H](O)[C@H]5O)[C@@H](O)[C@H](O)[C@H]4O)cc3o2)cc1O`, for which the “activity change, negative = cytotoxic” value is 12.5%.

Regarding `CC(=O)Nc1ccccc1`, the “activity change, negative = cytotoxic” value is 6.13%.

In the case of `CN1C(=O)CC(c2ccccc2)C1=O` (stereo not given), the “activity change, negative = cytotoxic” value is 2.33%.

Regarding `O=C(NCCCN1CCOCC1)c1ccc(Cl)cc1`, the “activity change, negative = cytotoxic” value is -6.73%.

For `Cn1c(=O)c2c(ncn2CCO)n(C)c1=O`, the “activity change, negative = cytotoxic” value was -8.55%.

For `Cc1ccc(C(C)C)c(O)c1`, the “activity change, negative = cytotoxic” value was 11.4%.

As to `COc1ccc(C(=O)NCc2ccc(OCCN(C)C)cc2)cc1OC`, the “activity change, negative = cytotoxic” value is 5.35%.

Turning to `CCN(CC)CC1CCCCN1CC(=O)N1c2ccccc2C(=O)Nc2cccnc21` (stereo not given), the “activity change, negative = cytotoxic” value is 0.703%.

Take `CC(O)CCCCn1c(=O)c2c(ncn2C)n(C)c1=O` (stereo not given): the “activity change, negative = cytotoxic” value is -4.24%.

Turning to `O=c1[nH]c(=O)n([C@H]2C[C@H](O)[C@@H](CO)O2)cc1I`, the “activity change, negative = cytotoxic” value was 0.0726%.

Regarding `CCCCCC(N)=O`, the “activity change, negative = cytotoxic” value is 19.7%.

For `CC1(C)S[C@@H]2[C@H](N=CN3CCCCCC3)C(=O)N2[C@H]1C(=O)O`, the “activity change, negative = cytotoxic” value was 4.28%.

On to `NC(=O)N[C@@H](CCC(=O)O)C(=O)O`, for which the “activity change, negative = cytotoxic” value is 8.56%.

Turning to `OCCN1C[C@H](O)[C@@H](O)[C@H](O)[C@H]1CO`, the “activity change, negative = cytotoxic” value was 21.6%.

In the case of `CCOC(=O)OC(C)OC(=O)[C@@H]1N2C(=O)[C@@H](NC(=O)[C@H](N)c3ccccc3)[C@H]2SC1(C)C` (stereo not given in full), the “activity change, negative = cytotoxic” value is 5.39%.

On to `CCCCOC(=O)c1ccc(N)cc1`, for which the “activity change, negative = cytotoxic” value was 4.02%.

For `Nc1ccc(S(=O)(=O)c2ccc(N)cc2)cc1`, the “activity change, negative = cytotoxic” value was 14.9%.

On to `CCOc1ccc(C(=O)OCCN(CC)CC)cc1`, for which the “activity change, negative = cytotoxic” value is -2.35%.

For `CCN(CC)S(=O)(=O)c1ccc(C(=O)O)cc1`, the “activity change, negative = cytotoxic” value was 2.07%.

Regarding `CC(C)NC[C@@H](O)COc1ccc(CC(N)=O)cc1`, the “activity change, negative = cytotoxic” value was 9.64%.

Consider `CC(=O)N(CC(O)CO)c1c(I)c(C(=O)NCC(O)CO)c(I)c(C(=O)NCC(O)CO)c1I` (stereo not given), for which the “activity change, negative = cytotoxic” value was 7.78%.

In the case of `Cc1ccc2c(c1)c1c3n2CCNC3CCC1` (stereo not given), the “activity change, negative = cytotoxic” value is 0.0809%.

In the case of `Cc1c(Cn2ccnc2)c2ccccc2n1CCC(=O)O`, the “activity change, negative = cytotoxic” value is 17.4%.

Consider `CC(=O)N(CC(O)CN(C(C)=O)c1c(I)c(C(=O)NCC(O)CO)c(I)c(C(=O)NCC(O)CO)c1I)c1c(I)c(C(=O)NCC(O)CO)c(I)c(C(=O)NCC(O)CO)c1I` (stereo not given), for which the “activity change, negative = cytotoxic” value was 3.83%.

As to `NC(N)=NCCN1CCCCCCC1`, the activity change, negative = cytotoxic was 4.17% [at 0.745 µM].

For the molecule `NS(=O)(=O)c1ccc(C(=O)O)cc1`, the “activity change, negative = cytotoxic” value is 17%.

With `CC(=O)Nc1ccc(OCCOCCOc2ccc(NC(C)=O)cc2)cc1`, the “activity change, negative = cytotoxic” value was -1.43%.

As to `NC(=O)NS(=O)(=O)c1ccc(N)cc1`, the “activity change, negative = cytotoxic” value was 8.52%.

`O=C(O)c1ccc[n+]([O-])c1`: the “activity change, negative = cytotoxic” value was 12%.

For `O=C(Cn1ccnc1[N+](=O)[O-])NCc1ccccc1`, the “activity change, negative = cytotoxic” value was 6.44%.

The values are drawn from PubChem BioAssay (NCATS).
